Data on eight molecules can be found in PubChem BioAssay (EPA / NIEHS).

Several values for one entry are separate records, joined by “and”; a condition that tells them apart may be missing. Identical values can stand only once. Records with an inconclusive call do not appear. Some structures have more than one record in an assay (separate samples or runs), and their calls can disagree. Activity calls are given as the source filed them. The calls were made as follows, unless noted: active = hit-call score of the fitted dose curve at least 0.9, where 1 is the maximum; inactive = score below 0.9.

Usually AC50 stands for the concentration at which the activity in the assay is half-maximal.

Assay [1] deals with Paired box protein Pax-6 (Homo sapiens) (UniProt P26367). The assay can be described thus: ATG_Pax6_CIS: Attagene CIS-FACTORIAL HepG2 Assay for human Paired Box 6 (PAX6) (AID 2282956). The conditions noted are these: HepG2 CIS-FACTORIAL PAX6 reporter transcription, RNA readout; actives raise or lower the signal. The procedure, abridged: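 Transient MRTU transfection of HepG2 → compound exposure 24 h → TriZol RNA, oligo(dT) RT → PCR, 6-FAM primer extension, HpaI cut → capillary electrophoresis; activity fitted both directions against DMSO.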

A short description of assay [2]: ATG_PXRE_CIS: Attagene CIS-FACTORIAL HepG2 Assay for human Pregnane X Receptor Element (PXRE) (AID 2282957). The conditions noted are these: HepG2 Attagene CIS-FACTORIAL PXRE reporter, mRNA; actives raise or lower the signal. The procedure, abridged: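 Cells: HepG2, transiently transfected reporter units under cis promoter control. Exposure: 24 h. Detection: reporter mRNA via RT-PCR/CE fluorescence; bidirectional fitting, DMSO-referenced.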

The nature of assay [3]: ATG_PPRE_CIS: Attagene CIS-FACTORIAL HepG2 Assay for human Peroxisome Proliferator-activated Response Element (PPRE) (AID 2282958). The conditions noted are these: HepG2 PPRE cis-element reporter, Attagene transcription factor profiling; actives raise or lower the signal. Summed up:
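HepG2, transient MRTU transfection (cis promoter elements, endogenous TFs). 24 h dosing. RNA → oligo(dT) RT → PCR → 6-FAM primer extension → HpaI digest → CE. Bidirectional fit vs DMSO.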

The nature of assay [4]: ATG_RORE_CIS: Attagene CIS-FACTORIAL HepG2 Assay for human RAR-related Orphan Receptor Element (RORE) (AID 2282959). Particulars: HepG2 Attagene cis-factorial RORE reporter, mRNA; actives raise or lower the signal. The procedure, abridged:
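Transient MRTU transfection of human HepG2 liver cells (FuGene 6); 24 h compound exposure; TriZol RNA, oligo(dT) RT, PCR, FAM labeling, HpaI cut, CE fragment analysis. DMSO = negative control/baseline.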

Assay [5] in a line: ATG_Sox_CIS: Attagene CIS-FACTORIAL HepG2 Assay for human SRY-box transcription factor (SOX) (AID 2282960). Particulars: HepG2 Attagene cis-factorial SOX reporter, mRNA; actives raise or lower the signal. The procedure, abridged: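 Endogenous factor activity in human liver HepG2 cells carrying transfected cis-regulated reporter units. RNA taken 24 h post-dose, reverse-transcribed, PCR-amplified and sized by capillary electrophoresis. Gain or loss of signal fitted relative to DMSO.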

The target in assay [6] is Transcription factor Sp1 (Homo sapiens) (UniProt P08047). The assay can be described thus: ATG_Sp1_CIS: Attagene CIS-FACTORIAL HepG2 Assay for human Specificity Protein 1 (Sp1) (AID 2282961). The conditions noted are these: HepG2 Sp1 cis-reporter transcription, actives raise or lower the signal. The procedure, abridged:
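Transient MRTU-transfected HepG2, 24 h compound exposure. Total RNA → oligo(dT) RT → PCR of reporter → 6-FAM primer extension → HpaI digest → CE. Endpoint fitted both directions vs DMSO.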

The target of assay [7] is Signal transducer and activator of transcription 3 (Homo sapiens) (UniProt P40763). Put plainly: ATG_STAT3_CIS: Attagene CIS-FACTORIAL HepG2 Assay for human Signal Transducer and Activator of Transcription 3 (STAT3) (AID 2282963). The conditions noted are these: HepG2, Attagene cis-factorial STAT3 reporter transcription; actives raise or lower the signal. Summed up: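 Transcript-level reporter assay. HepG2 transient MRTU transfection, 24 h exposure, fluorescence detection after RT-PCR and CE; DMSO baseline.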

Assay [8] can be described thus: ATG_TA_CIS: Attagene CIS-FACTORIAL HepG2 Assay for human TA Basal Promoter (AID 2282964). The conditions noted are these: HepG2 Attagene CIS-factorial TA basal promoter reporter; actives raise or lower the signal. Summed up:
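Background internal-marker endpoint from a 52-component HepG2 cis-reporter panel. Cells treated 24 h; reporter transcripts quantified via RT-PCR and CE fluorescence against DMSO baseline.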

Assay [9] is described as follows: ATG_TCF_b_cat_CIS: Attagene CIS-FACTORIAL HepG2 Assay for human T-Cell-Factor with beta-catenin (TCF/b-cat) (AID 2282965). Particulars: HepG2 TCF/beta-catenin cis-reporter transcription, actives raise or lower the signal. The procedure, abridged: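 HepG2 cells transiently transfected with multiple cis-promoter-regulated reporter transcription units, so endogenous transcription factor activity is measured. Reporter mRNA read 24 hours after dosing by RT-PCR, fluorescent labelling and capillary electrophoresis; bidirectional fitting against DMSO.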

Assay [10] in a line: ATG_TAL_CIS: Attagene CIS-FACTORIAL HepG2 Assay for human TAL Basal Promoter (AID 2282966).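 Also: background control endpoint measuring basal TAL promoter reporter mRNA not a specific factor.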 The conditions noted are these: HepG2 Attagene cis-factorial TAL promoter reporter; actives raise or lower the signal. Summed up:
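RT-PCR plus capillary electrophoresis quantifies reporter mRNA induction in transiently transfected HepG2 cells after 24 h chemical treatment. DMSO serves as negative control and baseline for bidirectional fitting.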

Assay [11] is described as follows: ATG_TGFb_CIS: Attagene CIS-FACTORIAL HepG2 Assay for human Transforming Growth Factor (TGF) (AID 2282967). Particulars: HepG2 Attagene CIS TGFb reporter, mRNA transcription; actives raise or lower the signal. Summed up: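 Liver HepG2 line, cis-factorial reporter panel, 24 h dosing. Quantitation: RT-PCR products labeled with 6-FAM, cut with HpaI, resolved by capillary electrophoresis; DMSO-referenced bidirectional analysis.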

Assay [12] can be described thus: ATG_VDRE_CIS: Attagene CIS-FACTORIAL HepG2 Assay for human Vitamin D Receptor Element (VDRE) (AID 2282968). The conditions noted are these: HepG2 VDRE cis-reporter transcription, actives raise or lower the signal. The procedure, abridged: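 RT-PCR/CE readout of reporter mRNA; HepG2, transient transfection, 24 h dosing; DMSO baseline; bidirectional analysis.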
The target in assay [13] is Estrogen receptor (Homo sapiens) (UniProt P03372). The assay can be described thus: ATG_ERa_TRANS: Attagene TRANS-FACTORIAL HepG2 Assay for human Estrogen Receptor alpha (ERa) (AID 2282970; active = hit-call score of the fitted dose curve at least 0.9, where 1 is the maximum). Particulars: HepG2 Attagene TRANS ERa GAL4 reporter, mRNA. The procedure, abridged:
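Cells: HepG2, transiently transfected. Construct: GAL4-UAS reporter units regulated by exogenous NR-Gal4 chimeras. Time: 24 h. Detection: reporter mRNA by RT-PCR, capillary electrophoresis, fluorescence. Baseline: DMSO, upward fitting.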

Assay [14] deals with Steroid hormone receptor ERR1 (Homo sapiens) (UniProt P11474). The assay can be described thus: ATG_ERRa_TRANS: Attagene TRANS-FACTORIAL HepG2 Assay for human Estrogen-Related Receptor alpha (ERRa) (AID 2282971; active = hit-call score of the fitted dose curve at least 0.9, where 1 is the maximum). The conditions noted are these: HepG2 Attagene TRANS reporter, ERRa transactivation. Summed up: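 Reporter transcripts from ERRa-Gal4 chimera activity measured in transiently transfected human HepG2 cells 24 hours after dosing, using RT-PCR with 6-FAM primer extension, HpaI digestion and capillary electrophoresis; DMSO is baseline.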

The target of assay [15] is X-box-binding protein 1 (Homo sapiens) (UniProt P17861). Put plainly: ATG_Xbp1_CIS: Attagene CIS-FACTORIAL HepG2 Assay for human X-box Binding Protein 1 (XBP1) (AID 2282972). The conditions noted are these: HepG2 XBP1 cis-element reporter, Attagene multiplex; actives raise or lower the signal. The procedure, abridged:
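HepG2, transient MRTU transfection (cis-promoter driven), 24 h compound exposure. Total RNA → oligo(dT) RT → PCR → 6-FAM labeling → HpaI cut → CE. Bidirectional fit vs DMSO.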

Assay [16] in a line: ATG_PBREM_CIS: Attagene CIS-FACTORIAL HepG2 Assay for human Phenobarbital-responsive Enhancer Module (PBREM) (AID 2282955). Particulars: HepG2 PBREM cis-reporter, Attagene multiplexed transcription; actives raise or lower the signal. The procedure, abridged:
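Endogenous transcription factors in human liver HepG2 cells drive a PBREM cis-element reporter, whose transcript level after 24 h treatment is quantified by RT-PCR with capillary electrophoresis; activity fitted in both directions against DMSO.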

For assay [17], the target named is Nuclear receptor subfamily 1 group I member 3 (Homo sapiens) (UniProt Q14994). Put plainly: ATG_CAR_TRANS: Attagene TRANS-FACTORIAL HepG2 Assay for human Constitutive Androstane Receptor (CAR) (AID 2282969; active = hit-call score of the fitted dose curve at least 0.9, where 1 is the maximum;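 also: activators raise reporter mRNA above DMSO so AC50 marks induction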). The conditions noted are these: HepG2 Attagene TRANS-FACTORIAL CAR reporter. Summed up: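 HepG2 cells transiently transfected with multiplexed GAL4-UAS reporter units expressing chimeric NR-Gal4 proteins; compound exposure 24 h. Reporter mRNA measured by RT-PCR, 6-FAM labelling, HpaI digestion and capillary electrophoresis; gain-of-signal fitted against DMSO baseline.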

The target of assay [18] is Androgen receptor (Homo sapiens) (UniProt P10275). Put plainly: ATG_AR_TRANS: Attagene TRANS-FACTORIAL HepG2 Assay for human Androgen Receptor (AR) (AID 2282973; active = hit-call score of the fitted dose curve at least 0.9, where 1 is the maximum). Particulars: HepG2 Attagene TRANS-FACTORIAL AR reporter transcription. Summed up:
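Transcriptional activity of an exogenous AR–Gal4 fusion read as GAL4-UAS reporter transcript levels in transfected human HepG2 cells after 24 h dosing. Detection via RT-PCR, 6-FAM labelling, HpaI digest and capillary electrophoresis; increase over DMSO baseline.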

Assay [19] can be described thus: ATG_M_19_TRANS: Attagene TRANS-FACTORIAL HepG2 Assay for M19 Transcription Factor (Internal Marker) (AID 2282974; active = hit-call score of the fitted dose curve at least 0.9, where 1 is the maximum). The conditions noted are these: HepG2 Attagene TRANS-FACTORIAL M19 internal marker reporter. The procedure, abridged:
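Fluorescence of 6-FAM-labelled reporter cDNA fragments, separated by capillary electrophoresis, served as the readout. These derived from HepG2 cells carrying transfected GAL4-UAS reporter units after 24 h dosing, with DMSO as negative control.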

Sequence of Androgen receptor (Homo sapiens) (P10275 whole entry, looked up, the tested form may be a part): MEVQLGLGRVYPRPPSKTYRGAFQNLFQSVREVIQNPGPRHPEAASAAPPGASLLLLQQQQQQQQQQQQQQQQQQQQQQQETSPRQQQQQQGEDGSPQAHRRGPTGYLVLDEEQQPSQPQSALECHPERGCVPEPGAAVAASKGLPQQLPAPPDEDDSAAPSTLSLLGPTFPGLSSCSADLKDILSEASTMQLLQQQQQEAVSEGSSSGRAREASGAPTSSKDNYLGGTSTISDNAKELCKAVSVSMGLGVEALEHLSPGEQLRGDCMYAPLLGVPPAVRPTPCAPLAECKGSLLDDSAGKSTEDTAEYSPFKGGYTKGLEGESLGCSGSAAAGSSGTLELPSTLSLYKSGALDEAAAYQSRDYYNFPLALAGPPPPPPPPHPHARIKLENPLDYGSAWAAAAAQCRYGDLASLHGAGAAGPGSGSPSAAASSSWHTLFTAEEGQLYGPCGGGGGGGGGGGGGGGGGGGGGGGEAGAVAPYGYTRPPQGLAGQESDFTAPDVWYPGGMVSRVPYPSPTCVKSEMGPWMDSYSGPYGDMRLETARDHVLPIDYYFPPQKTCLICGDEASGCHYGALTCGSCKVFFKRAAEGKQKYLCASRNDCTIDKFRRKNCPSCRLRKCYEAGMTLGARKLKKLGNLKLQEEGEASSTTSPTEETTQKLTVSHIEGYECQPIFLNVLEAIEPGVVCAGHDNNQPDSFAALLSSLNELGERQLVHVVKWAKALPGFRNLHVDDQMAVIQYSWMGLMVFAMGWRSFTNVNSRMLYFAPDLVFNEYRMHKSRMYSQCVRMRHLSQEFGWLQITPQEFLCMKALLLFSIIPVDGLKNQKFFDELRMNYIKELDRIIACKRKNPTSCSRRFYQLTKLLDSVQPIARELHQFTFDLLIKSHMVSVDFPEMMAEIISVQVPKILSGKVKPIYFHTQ
Sequence of X-box-binding protein 1 (Homo sapiens) (P17861 whole entry, looked up): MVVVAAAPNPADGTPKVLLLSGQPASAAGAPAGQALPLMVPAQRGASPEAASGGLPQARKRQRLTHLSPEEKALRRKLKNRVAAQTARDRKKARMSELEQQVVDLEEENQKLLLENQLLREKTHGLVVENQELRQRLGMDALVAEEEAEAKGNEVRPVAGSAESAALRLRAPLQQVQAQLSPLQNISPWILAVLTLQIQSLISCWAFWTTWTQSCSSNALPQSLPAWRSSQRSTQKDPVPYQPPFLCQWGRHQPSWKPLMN
Sequence of Estrogen receptor (Homo sapiens) (P03372 whole entry, looked up, the tested form may be a part): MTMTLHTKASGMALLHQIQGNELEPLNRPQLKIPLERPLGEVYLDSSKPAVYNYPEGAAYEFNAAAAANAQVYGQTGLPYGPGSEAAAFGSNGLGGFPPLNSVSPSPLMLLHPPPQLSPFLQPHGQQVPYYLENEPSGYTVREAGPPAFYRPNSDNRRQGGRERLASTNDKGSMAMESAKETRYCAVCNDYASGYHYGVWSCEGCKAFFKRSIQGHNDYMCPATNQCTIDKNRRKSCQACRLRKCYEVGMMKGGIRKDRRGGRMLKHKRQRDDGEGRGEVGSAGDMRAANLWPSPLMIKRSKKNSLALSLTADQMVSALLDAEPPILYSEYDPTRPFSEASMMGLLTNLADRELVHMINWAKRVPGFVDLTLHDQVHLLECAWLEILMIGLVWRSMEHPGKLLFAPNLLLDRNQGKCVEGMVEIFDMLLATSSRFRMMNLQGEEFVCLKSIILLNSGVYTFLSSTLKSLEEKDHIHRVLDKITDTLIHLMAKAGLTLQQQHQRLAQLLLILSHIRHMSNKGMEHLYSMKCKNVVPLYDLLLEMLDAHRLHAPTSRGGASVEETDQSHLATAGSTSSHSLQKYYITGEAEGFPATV
Sequence of Paired box protein Pax-6 (Homo sapiens) (P26367 whole entry, looked up): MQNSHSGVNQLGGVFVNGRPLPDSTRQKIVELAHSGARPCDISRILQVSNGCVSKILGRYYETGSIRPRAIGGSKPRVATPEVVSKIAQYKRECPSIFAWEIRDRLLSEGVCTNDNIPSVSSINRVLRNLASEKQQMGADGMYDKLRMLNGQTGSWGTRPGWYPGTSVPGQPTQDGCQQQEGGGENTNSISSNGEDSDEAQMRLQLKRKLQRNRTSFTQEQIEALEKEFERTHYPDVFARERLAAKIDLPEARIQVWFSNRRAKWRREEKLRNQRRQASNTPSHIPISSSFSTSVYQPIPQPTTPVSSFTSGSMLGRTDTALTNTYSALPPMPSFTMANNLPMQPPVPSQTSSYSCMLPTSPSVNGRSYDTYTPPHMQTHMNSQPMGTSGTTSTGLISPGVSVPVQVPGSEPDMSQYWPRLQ
Sequence of Nuclear receptor subfamily 1 group I member 3 (Homo sapiens) (Q14994 whole entry, looked up, the tested form may be a part): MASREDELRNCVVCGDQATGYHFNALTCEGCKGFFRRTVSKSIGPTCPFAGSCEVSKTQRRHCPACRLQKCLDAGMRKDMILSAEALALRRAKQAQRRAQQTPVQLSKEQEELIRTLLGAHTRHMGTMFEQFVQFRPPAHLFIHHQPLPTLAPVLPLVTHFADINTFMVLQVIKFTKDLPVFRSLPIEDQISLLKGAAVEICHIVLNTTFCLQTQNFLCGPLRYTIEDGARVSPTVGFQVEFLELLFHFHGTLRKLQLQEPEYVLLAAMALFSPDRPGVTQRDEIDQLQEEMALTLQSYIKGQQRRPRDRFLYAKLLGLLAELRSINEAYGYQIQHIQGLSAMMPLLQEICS
Sequence of Signal transducer and activator of transcription 3 (Homo sapiens) (P40763 whole entry, looked up): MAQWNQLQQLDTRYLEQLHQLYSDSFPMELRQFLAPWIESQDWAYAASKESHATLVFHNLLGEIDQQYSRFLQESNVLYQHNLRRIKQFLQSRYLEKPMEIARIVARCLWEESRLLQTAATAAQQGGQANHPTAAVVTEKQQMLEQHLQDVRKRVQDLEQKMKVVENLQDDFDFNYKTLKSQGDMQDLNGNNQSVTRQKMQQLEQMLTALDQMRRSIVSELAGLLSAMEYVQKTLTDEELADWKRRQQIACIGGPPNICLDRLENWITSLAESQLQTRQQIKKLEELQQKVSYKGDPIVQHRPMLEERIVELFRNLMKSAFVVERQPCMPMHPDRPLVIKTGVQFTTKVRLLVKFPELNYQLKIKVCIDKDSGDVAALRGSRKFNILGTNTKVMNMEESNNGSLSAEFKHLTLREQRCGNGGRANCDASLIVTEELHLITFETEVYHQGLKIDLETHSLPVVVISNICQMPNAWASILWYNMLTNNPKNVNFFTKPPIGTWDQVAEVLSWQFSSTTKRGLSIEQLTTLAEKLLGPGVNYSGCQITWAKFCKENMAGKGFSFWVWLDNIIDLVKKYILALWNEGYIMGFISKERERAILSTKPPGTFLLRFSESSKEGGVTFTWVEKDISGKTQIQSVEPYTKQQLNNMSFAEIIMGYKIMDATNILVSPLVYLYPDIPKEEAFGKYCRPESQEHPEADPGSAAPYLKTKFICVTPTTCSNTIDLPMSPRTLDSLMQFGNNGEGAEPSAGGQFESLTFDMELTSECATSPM
Sequence of Transcription factor Sp1 (Homo sapiens) (P08047 whole entry, looked up): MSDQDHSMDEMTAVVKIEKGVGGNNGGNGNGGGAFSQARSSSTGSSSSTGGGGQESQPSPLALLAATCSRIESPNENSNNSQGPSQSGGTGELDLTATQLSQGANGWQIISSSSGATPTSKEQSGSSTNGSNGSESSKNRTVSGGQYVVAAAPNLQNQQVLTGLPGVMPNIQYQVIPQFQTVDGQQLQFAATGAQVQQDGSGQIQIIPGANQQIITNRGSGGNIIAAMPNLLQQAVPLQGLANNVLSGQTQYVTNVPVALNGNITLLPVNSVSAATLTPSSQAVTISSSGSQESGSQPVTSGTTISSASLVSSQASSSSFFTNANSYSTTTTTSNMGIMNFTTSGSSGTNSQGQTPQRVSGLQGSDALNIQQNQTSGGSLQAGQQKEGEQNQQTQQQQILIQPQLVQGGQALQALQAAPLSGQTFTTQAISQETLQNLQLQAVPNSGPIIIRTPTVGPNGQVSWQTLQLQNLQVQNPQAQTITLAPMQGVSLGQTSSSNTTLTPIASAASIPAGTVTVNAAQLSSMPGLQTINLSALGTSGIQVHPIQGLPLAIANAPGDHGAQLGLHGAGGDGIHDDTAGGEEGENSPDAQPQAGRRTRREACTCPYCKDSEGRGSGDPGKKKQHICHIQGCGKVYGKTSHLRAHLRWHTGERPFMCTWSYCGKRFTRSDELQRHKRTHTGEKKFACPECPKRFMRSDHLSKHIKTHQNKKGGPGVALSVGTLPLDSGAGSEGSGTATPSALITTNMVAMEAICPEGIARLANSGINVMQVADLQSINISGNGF
Sequence of Steroid hormone receptor ERR1 (Homo sapiens) (P11474 whole entry, looked up, the tested form may be a part): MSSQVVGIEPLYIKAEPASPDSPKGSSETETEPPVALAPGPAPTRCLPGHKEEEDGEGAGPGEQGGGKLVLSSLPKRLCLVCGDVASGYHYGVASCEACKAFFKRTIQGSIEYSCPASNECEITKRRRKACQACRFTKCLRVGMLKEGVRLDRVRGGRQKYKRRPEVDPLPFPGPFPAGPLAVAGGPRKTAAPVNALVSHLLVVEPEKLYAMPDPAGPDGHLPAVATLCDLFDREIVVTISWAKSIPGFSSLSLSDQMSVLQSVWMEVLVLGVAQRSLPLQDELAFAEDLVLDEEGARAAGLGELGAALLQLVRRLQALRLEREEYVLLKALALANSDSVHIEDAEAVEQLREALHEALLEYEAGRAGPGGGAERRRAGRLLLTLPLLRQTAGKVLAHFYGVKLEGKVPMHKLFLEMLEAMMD

With `CC1=C(C(=O)Nc2ccccc2)SCCO1`, the result in assay [1], in assay [3], in assay [4], in [5], in assay [6] and in assay [7] was inactive. Moreover, the molecule was classed as inactive in [8], in assay [9], in assay [10], in assay [11], in [12] and in assay [13]. Also, the result in [14] and in assay [15] was inactive. Also, the AC50 in assay [2] is 40.4 µM (active).
With `CO/C=C(/C(=O)OC)c1ccccc1Oc1cc(Oc2ccccc2C#N)ncn1`, the outcome in [16], in assay [1], in assay [3], in [4], in assay [5] and in assay [6] was inactive. The result in [7], in assay [8], in assay [9], in [10], in assay [11] and in assay [17] was inactive. Moreover, the call in [13], in [14], in assay [15], in [18] and in assay [19] was inactive. Further, in assay [2], the AC50 was 526 nM (active) [middle of 6 runs].
In the case of `O=C(O)c1nc(Cl)ccc1Cl`, the outcome in [1], in assay [2], in assay [4], in [5], in assay [6] and in [7] was inactive. Also, the call in assay [8], in assay [9], in [10], in [11], in [13] and in assay [15] was inactive. For the same molecule, the result in assay [19] was inactive.
As to `COC(=O)c1ccccc1C(=O)OC`, the outcome in assay [16], in assay [1], in assay [4], in assay [5], in [6] and in [7] was inactive. For the same molecule, the result in assay [8], in assay [9], in assay [10], in [11], in [12] and in [17] was inactive. Also, the outcome in [13], in [14], in assay [15] and in [19] was inactive. Moreover, in assay [2], the AC50 was 32.8 µM (active).
Regarding `CCCCNC(=O)n1c(NC(=O)OC)nc2ccccc21`, the outcome in assay [16], in assay [1], in [2], in assay [4], in [5] and in assay [6] was inactive. Besides, the result in assay [7], in assay [8], in assay [9], in assay [10], in assay [11] and in assay [12] was inactive. The outcome in assay [17], in [13] and in assay [15] was inactive.
For the molecule `CCOc1cc(Oc2ccc(C(F)(F)F)cc2Cl)ccc1[N+](=O)[O-]`, the result in [16], in assay [1], in assay [5], in assay [6], in [7] and in [8] was inactive. Moreover, the outcome in assay [9], in assay [10], in assay [11], in assay [17] and in assay [13] was inactive. The AC50 in assay [2] is 8.64 µM (active); in [3], 13.7 µM (active); in [4] it was 29.8 µM (active); in assay [15] it was 13.1 µM (active).
With `CC(Oc1ccc(Cl)cc1Cl)C(=O)O` (stereo not drawn), the molecule was classed as inactive in assay [1], in assay [4], in assay [5], in assay [6], in assay [7] and in [8]. The molecule was called inactive in assay [9], in [10], in [11], in assay [12], in assay [15] and in assay [19]. Further, the AC50 in assay [2] was 79.7 µM (active).
Take `COc1cnc(OC)n2nc(NS(=O)(=O)c3c(OCC(F)F)cccc3C(F)(F)F)nc12`: the result in assay [16], in assay [1], in assay [3], in assay [4], in assay [5] and in assay [6] was inactive. Moreover, the call in [7], in assay [8], in [9], in [10], in [11] and in [17] was inactive. Moreover, the outcome in assay [13], in assay [14], in assay [15] and in assay [19] was inactive. In addition, the AC50 in [2] is 22 µM (active) and 16.4 µM (active).
